Results filed as inconclusive are left out. The source made the active and inactive calls. The call rests on the fitted dose curve; in most records, active means well fitted inhibition curve with a large enough effect; inconclusive means small, poorly fitted or top-dose-only effect; inactive means no such curve, though single readings can be large or run the other way.
biological target: Tumor susceptibility gene 101 protein (Homo sapiens) (UniProt Q99816); test: qHTS Assay for Iinhibitors of HIV-1 Budding by Blocking the Interaction of PTAP/TSG101: Hit Validation (AID 651600); details: PTAP peptide/TSG101 UEV interaction, biochemical assay; series mostly up to 57.5 µM; activity change, negative = inhibition: at the top concentration; further: nearly all actives have a fitted effect of over 70% in size
Sequence (Q99816 whole entry, looked up): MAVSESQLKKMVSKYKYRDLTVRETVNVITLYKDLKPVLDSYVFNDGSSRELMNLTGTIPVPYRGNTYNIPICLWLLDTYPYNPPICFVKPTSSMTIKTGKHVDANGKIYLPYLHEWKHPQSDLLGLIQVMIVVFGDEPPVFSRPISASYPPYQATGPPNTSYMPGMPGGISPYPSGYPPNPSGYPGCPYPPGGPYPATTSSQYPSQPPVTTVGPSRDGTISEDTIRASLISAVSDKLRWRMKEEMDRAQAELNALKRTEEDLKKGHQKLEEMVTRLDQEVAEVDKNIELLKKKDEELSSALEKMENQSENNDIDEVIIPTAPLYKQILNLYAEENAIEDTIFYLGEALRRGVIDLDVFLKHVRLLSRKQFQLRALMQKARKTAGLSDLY
Text: Stages of the HIV-1 replication cycle, specifically virus assembly and release, provide underexploited targets for the development of novel antiviral inhibitors. The late stages of HIV-1 replication are mediated by the Gag precursor protein, Pr55Gag. Expression of Pr55Gag is both necessary and sufficient for the production of virus-like particles from Gag-expressing cells. The Gag protein hijacks key host proteins involved in endocytic machinery of the host cell to promote endosomal processing and viral budding. The budding process requires a direct interaction between a […] (PTAP) motif in the p6 domain of Gag and the cellular endosomal sorting protein known as Tsg101. In this way, the Gag PTAP motif promotes the host cells to recruit viral particles to the plasma membrane where the new viral particles are released, effectively turning the host cells into viral factories. A fluorescence anisotropy assay has been developed to quantitatively measure the PTAP-Tsg101 interaction which can be used to screen for inhibitors of this interaction.
NIH Molecular Libraries Probe Production Network [MLPCN]
NIH Chemical Genomics Center [NCGC]
PI Name: Dr. Eric Freed, NCI
Two uL of the Tsg101 binding domain in buffer (10 mM HEPES pH 7.5; 0.15 M NaCl, 0.01% Tween 20; 3 mM EDTA;0.1 mM TCEP) was dispensed into Greiner black MB 1536-well plates (final concentration 10 uM). Then, 23 nL of compounds or DMSO were delivered to each well using a pin tool. Finally, 2 uL of a FITC-labeled peptide containing the PTAP motif (1) in the same buffer was dispensed (50 nM final concentration) and the binding was allowed to proceed for 20 min. at r.t. Fluorescent polarization was determined using FITC excitation and polarized emission filters on a Perkin Elmer Viewlux.
Keywords: Tsg101, PTAP, Gag, HIV, fluorescent polarization, MLSMR, MLPCN, NIH Roadmap, qHTS, NCGC
On the % scale 0 is the no-effect control and ±100 the full control effect; potency means the concentration at half of the fitted maximal effect.

Potency, active:
CC1CCCN(Cc2c(O)ccc3c2O/C(=C\c2ccco2)C3=O)C1 (stereo not given) 14.6 µM, CN(C)c1ccc(N=Cc2nc(-c3ccccc3)oc2O)cc1 18.3 µM, CC(=O)n1c(C=Nc2ccc(Cl)cc2)c(O)c2ccccc21 16.3 µM, COc1ccc(CCn2c(=N)c(S(=O)(=O)c3ccc(Cl)cc3)cc3c(=O)n4ccccc4nc32)cc1 6.51 µM, CCN(CC)c1ccc(/C=C(\C#N)C(=O)NCc2ccccc2)cc1 14.6 µM, COc1cccc2c1C(=O)c1c(O)c3c(c(O)c1C2=O)C[C@](O)(C(C)=O)C[C@H]3O[C@@H]1C[C@@H](N)[C@@H](O)[C@@H](C)O1 14.6 µM, Cc1cc[n+](-c2[nH]c(=O)sc2/C=N/NC([S-])=Nc2ccccc2)cc1 18.3 µM, COc1ccccc1N1C(C)=CC(=C(C#N)c2nc3ccccc3s2)C=C1C 25.9 µM, CN(C)c1ccc(/C=C2\SC(=O)N(CC(O)Cn3c4ccccc4c4ccccc43)C2=O)cc1 (stereo not given) 16.3 µM, O=c1cc2oc3cc(O)c(O)cc3c(-c3ccccc3O)c-2cc1O 13 µM, CCCN(CCC)S(=O)(=O)c1ccc(C(=O)OCCN2C(=O)c3cccc4c(N5CCOCC5)ccc(c34)C2=O)cc1 18.3 µM

Activity change, negative = inhibition, inactive:
COc1ccccc1NC(=O)C(C)OC(=O)C1CC(=O)N(c2ccc3c(c2)OCCO3)C1 (stereo not given) 1.1%, CCc1c(C)sc(NC(=O)c2ccccc2[N+](=O)[O-])c1C(N)=O 7.8%, Cc1cc(Nc2cccc(Cl)c2C)n2ncnc2n1 2.07%, Nc1c(C(=O)O)sc2nc(-c3ccccc3)cc(-c3ccc(Cl)cc3)c12 4.22%, Cc1cc2c(cc1C)NC(c1c(C)n(C)n(-c3ccccc3)c1=O)C1=C(CC(C)(C)CC1=O)N2 (stereo not given) 6.09%, Cc1ccc2nc(-c3ccco3)c(Nc3ccccc3)n2c1 6.19%, CC[C@@]1(C(=O)OC)N[C@H](CN(C)C(=O)c2ccc(C)cc2)[C@@H]2C(=O)N(Cc3ccccc3)C(=O)[C@@H]21 6.11%, COc1cc(OC)c(N(C)C(=O)c2sc3nc4n(c(=O)c3c2C)CCCC4)cc1Cl -8.9%, O=[N+]([O-])c1cc(Br)cc(/C=N/n2cnnc2)c1O -16.4%, O=C(NCc1ccco1)c1cccc2c1C(=O)c1ccc(N3CCC(Cc4ccccc4)CC3)cc1S2(=O)=O -18.3%, Cc1ccc(OC(=O)c2ccc3nc(C)sc3c2)cc1 9.69%, COc1ccc(C(=O)c2sc3nc(C)cc(-c4cccs4)c3c2N)cc1 -24.1%, COc1ccc(C2=CC(c3ccco3)n3ncnc3N2)cc1 (stereo not given) -0.272%, ClCc1nc2ccccc2n1Cc1ccccc1 -12.9%, Fc1ccc(C2=CC(c3ccco3)n3ncnc3N2)cc1 (stereo not given) -1.05%, CN1CCc2c(sc(NC(=O)CSc3ccc(F)cc3)c2-c2nc3ccccc3s2)C1 -0.341%, Cc1ccc(C(=O)Nc2ccc(C(=O)O)cc2)cc1S(=O)(=O)NCc1ccccc1 1.48%, O=[N+]([O-])c1cc(Cl)c2cccnc2c1O -1.11%, CCC1CCCCN1C(=O)c1cc2cc(Br)ccc2oc1=O (stereo not given) -0.278%, CCOc1ccc(S(=O)(=O)N2CCc3cc(OC)c(OC)cc3C2)cc1 0.964%, Cc1c(C(=O)N(C)c2cccc(C(F)(F)F)c2)sc2nc3n(c(=O)c12)CCCCC3 -0.14%, COc1ccc(OC)c(/C=C(\C#N)c2nc(-c3ccc(F)cc3)cs2)c1 -0.321%, CCOC(=O)c1c(C)oc2c1c(CN1CCN(C(=O)OCC)CC1)c(O)c1ccccc12 -5.85%, CC(=O)c1cccc(-n2nnnc2SCC(=O)Nc2cc(C)on2)c1 11.4%, CCCCCOc1ccc(/C=c2\sc3nc(=O)c(-c4ccccc4)nn3c2=O)cc1OC -11.2%, O=[N+]([O-])c1cc(Cl)cc(/C=N/NC(=S)Nc2ccc(S(=O)(=O)N3CCOCC3)cc2)c1O -9.43%, CCCn1c(=N)c(S(=O)(=O)c2ccccc2)cc2c(=O)n3cccc(C)c3nc21 12.9%, CCCCCCCCOc1ccc(C2OC34CCCCC3C(C#N)(C#N)C2(C#N)C(=N)O4)cc1 (stereo not given) -14.4%, Cc1ccc(C2C=C(c3ccccc3)Nc3nc(NS(=O)(=O)c4ccccc4)nn32)cc1 (stereo not given) 0.587%

— PubChem BioAssay (NCATS)
